Source: PubChem BioAssay (NCI)
About 83,000 compounds went through this panel and 20% of them were active in at least one assay; those are over-represented in the sample as a whole.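 Results are percent growth after 48 hours of single-concentration exposure. 100 means growth as in untreated cells, lower positive values show inhibition; negative values down to -100 show cell death.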 Activity calls are given as the source filed them.

These molecules were tested on CCRF-CEM leukemia (assay: NCI-60 one-dose screen, 48 h (100 = growth as untreated, 0 = no growth, -100 = all killed)). Conditions: 10 µM unless noted.
Method: Growth inhibition of the CCRF-CEM human tumor cell line is measured as a screen for anti-cancer activity. Cells are grown in 96 well plates and exposed to the test compound for 48 hours. Compounds are tested at a single concentration, which is 10^-5 M for most compounds. The reported endpoint is percent growth (GI% or GIPRCNT), where numbers from 0 - 100% represent growth inhibition, and numbers from -100% - 0 represent cell death. For example, a value of 40 represents 60% growth inhibition. A value of 0 means no net growth occurred over the course of the experiment. A value of -40 indicates 40% of cells at the beginning of the experiment died by the end of the experiment. A value of -100 means all cells are dead at the end of the experiment.
NCI-60 Human Tumor Cell Lines Screen was performed using the standard one-dose NCI protocol, which is described in more detail at https://dtp.cancer.gov/discovery_development/nci-60/default.htm.
Compounds with GIPRCNT values below 10 were considered active. Activity score was based on GIPRCNT using the following formula: […]
Score is 0 for GIPRCNT values of 100 or above, 50 for GIPRCNT values of 0, and 100 for GIPRCNT values of -100.
`O=C(NCCNc1nccc(-c2c(-c3cccc(O)c3)nc3sccn23)n1)Nc1cc(C(F)(F)F)cc(C(F)(F)F)c1` was tested, and the growth was 39.1% (inactive). `CC1CCc2cc(F)cc3c(=O)c(C(=O)O)cn1c23` (stereo not given) was tested, and the growth was 109% (inactive). `C=CC(=O)NC(=O)Nc1ccccc1Cl` was tested, and the growth was 37.2% (inactive). In the case of `Oc1ccc(O)c(-[n+]2ccccc2)c1`, the growth was 101% (inactive). `Nc1nccc(=S)[nH]1` was tested, and the growth was 113% (inactive). For `CC(=O)c1cc2c(N)c(C(=O)Nc3cccc(Cl)c3)sc2nc1C`, the growth was 92.8% (inactive). For `C=C1C(=O)O[C@H]2[C@H]1CC/C(COC(=O)c1cc(OC)c(OC)c(OC)c1)=C\CC[C@@]1(C)O[C@@H]21`, the growth was -22% (active). In the case of `CCCCCCCCN(CCCCCCCC)CC(O)c1cc(-c2ccccc2)nc2ccc(OC)cc12` (stereo not given), the growth was 4.59% (active). With `O=C1COc2ccccc2C(=O)N1CCCCN1CCCCC1` the growth was 69.4% (inactive). In the case of `COc1ccc(-c2cnc(-c3ccc(F)cc3)[nH]2)cc1`, the growth was -48.2% (active). In the case of `O=C1C(Cl)=C(Nc2cccc3cc4ccccc4nc23)C(=O)c2ccccc21`, the growth was 64.8% (inactive). `CCCCCCCCCCCC(=O)OCCNC(=O)C[n+]1ccccc1` was tested, and the growth was 98.1% (inactive). In the case of `COc1cc(-c2nc3ccccc3s2)ccc1OCc1nc2n(n1)S(=O)(=O)c1ccccc1N2c1ccccc1`, the growth was 112% (inactive). `O[C@@H]1CCO[C@H](c2ccc3ccccc3c2)C1` was tested, and the growth was 103% (inactive). For `Nn1c(CN2CCN(c3cc4c(cc3F)c(=O)c(C(=O)O)cn4C3CC3)CC2)n[nH]c1=S`, the growth was 98.8% (inactive). In the case of `c1nc(SC2=NCCN2)c2[nH]cnc2n1`, the growth was 31.3% (inactive). With `O=C(Nc1ccc(-n2cc(-c3ccncc3)c(-c3ccc(O)c(Cl)c3)n2)cc1)Nc1cc(C(F)(F)F)cc(C(F)(F)F)c1` the growth was 55.8% (inactive). `Nc1ncnc2c1ccn2-c1cccc(NC(=O)c2cccc(C(F)(F)F)c2)c1` was tested, and the growth was 51.3% (inactive). In the case of `CS(=O)(=O)Nc1cccc(-c2ccc3ncnc(Nc4ccc(F)c(Cl)c4)c3c2)c1`, the growth was 19.1% (inactive). With `N#Cc1c(N)nc2c(c1N)C(c1ccc(Cl)cc1)C1=C(CCCC1=O)N2c1sc2c(c1C#N)CCCC2` (stereo not given) the growth was -34% (active). `COc1ccccc1NC(=O)COc1ccc(/C=C2/Oc3cc4occc4c(OC)c3C2=O)cc1OC` was tested, and the growth was 69.9% (inactive). With `O=S1(=O)N(CCNc2nccc(-c3c(-c4cccc(O)c4)nc4sccn34)n2)CCN1Cc1ccccc1` the growth was 31.9% (inactive). In the case of `CC(C)(C)C(=O)Nc1nc2c(s1)CCc1ccn(S(=O)(=O)c3ccccc3)c1-2`, the growth was 92.9% (inactive). For `Nc1c(C(=O)O)[nH]c(=O)[nH]c1=O`, the growth was 90.3% (inactive). In the case of `CCOC(=O)c1cnc2c(OC)ccc(OC)c2c1Cl`, the growth was 5.54% (active). With `NS(=O)(=O)c1ccc(Nc2nc(O)c(/C=C3\C=Nc4ccccc43)s2)cc1` the growth was 85.6% (inactive). `COc1ccc(C2=NN(C(=O)COc3ccc(Cl)cc3)C(O)(c3cc(F)c(Cl)cc3Cl)C2)cc1` (stereo not given) was tested, and the growth was 7.54% (active). For `CN1C(=O)C2(SCC(C(=O)NCC(=O)OC(C)(C)C)N2C(=O)C2CCCCC2)c2ccccc21` (stereo not given), the growth was 96.3% (inactive). In the case of `O=C(Nc1cccc([N+](=O)[O-])c1)c1ccc2ccccc2c1O`, the growth was 39.2% (inactive). `Cn1c(I)c(C#C[Si](C)(C)C)c(=O)[nH]c1=O` was tested, and the growth was -61.6% (active). With `C#C[C@@]1(O)[C@@H](CO)O[C@@H](n2cc(C(F)(F)F)c3c(N)ncnc32)[C@@H]1O` the growth was 5.1% (active). `CCOc1ccc(NC2=C(Cl)C(=O)c3ccccc3C2=O)cc1` was tested, and the growth was 33.3% (inactive). In the case of `O=C(NCCNc1nccc(-c2c(-c3cccc(O)c3)nc3sccn23)n1)Nc1cccc(C(F)(F)F)c1`, the growth was 23.1% (inactive). `CCOC(=O)C1CN(Cc2ccccc2)C(=O)C1=O` (stereo not given) was tested, and the growth was 22.9% (inactive). `CC(=O)Nc1ccc(OC(=O)c2ccccc2O)cc1` was tested, and the growth was 95.9% (inactive). In the case of `Cc1ccc(NC(=O)CN2CCOCC2)cc1Cl`, the growth was 78.9% (inactive). With `C[C@H]1C=C(C[C@@H](O)CCCCCCCCCC[C@@H](O)[C@H]2CCC(=O)O2)C(=O)O1` the growth was 78.5% (inactive). For `CCn1cc(/C=C2\Oc3cc(OCC#N)ccc3C2=O)c2cc(OC)ccc21`, the growth was 9.65% (active). `CC(=O)c1cc2c(c(O)c1C)C(=O)C(=O)c1c(O)cccc1-2` was tested, and the growth was 0.77% (active). For `C=C1c2c(Cl)ccc(O)c2C(O)=C2C(=O)[C@]3(O)C(O)=C(C(N)=O)C(=O)[C@@H](N(C)C)[C@@H]3[C@@H](O)[C@H]12`, the growth was 4.46% (active).
